Source: PubChem (National Center for Advancing Translational Sciences (NCATS))
Most compounds without a hit are left out; they make up all but 21% or so of the library.
Pf growth 96h: P. falciparum growth inhibition at 96 hours; P. falciparum luciferase reporter growth, 96 h; Potency, µM (titrated, usually from 28.7 µM), usual class: inhibitors; 6.9% of 320,000 active; active = well fitted inhibition curve with a large enough effect; inconclusive = small, poorly fitted or top-dose-only effect, or another doubt; inactive = no such curve, though single readings can be large or run the other way
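Infected RBCs, 2% Hct / 0.05% parasitemia final; luciferase-reporter P. falciparum; cpd 96 h, 37 C, 5% CO2; luciferase detection reagent; luminescence.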
CHX counter: affects cycloheximide protein synthesis inhibition readout, counter-screen; AID 2314; cell reporter, cycloheximide protein synthesis inhibition counterscreen; max response, %; 12% of 300,000 active; in the data active = max response mostly above about 13%, no sharp cut-off; inactive = mostly below about 14%; note: read at 38.3 µM for the half of the compounds with a filed dose
Shiga inhibitor: blocks Shiga toxin action in Vero cells; Vero cells, Shiga toxin protein synthesis inhibition reporter; inhibition, % at 38.7 µM; 9.2% of 290,000 active; AID 2315; in the data active = inhibition mostly above about 28%, no sharp cut-off; inactive = mostly below about 43%
NS1 function inh: inhibitors of influenza NS1 protein function; Potency, µM (top dose mostly 46.1 µM); 0.4% of 270,000 active; AID 2326; note: actives are rising curves; nearly all actives have a fitted effect of over 50% in size
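A cell-based growth assay was used: compounds that relieve NS1-induced slow growth of budding yeast raise OD600. Assay medium was yeast nitrogen base with ammonium sulphate and -URA supplement, pH 6.0, with 2% galactose.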
SARS PLpro yeast: inhibitors of SARS-CoV papain-like protease in yeast; S. cerevisiae expressing SARS-CoV PLpro, growth rescue; Potency, µM (doses to about 32.9 µM), hits mostly activators; 0.19% of 330,000 active; AID 485353; note: nearly all actives have a fitted effect of over 55% in size
Pf growth 48h: P. falciparum growth inhibition at 48 hours (one generation); P. falciparum luciferase growth in erythrocytes, 48 h; Potency, µM (series often up to 28.7 µM), usual class: inhibitors; 5.9% of 310,000 active; AID 504832; active = well fitted inhibition curve with a large enough effect; inconclusive = small, poorly fitted or top-dose-only effect, or another doubt; inactive = no such curve, though single readings can be large or run the other way
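Luminescence readout; reporter = integrated firefly luciferase in P. falciparum. RBC culture at 2% hematocrit, 0.1% parasitemia final, 37 C/5% CO2; decreased signal taken as growth inhibition.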
Hits are given with their value; i = inactive; ? = inconclusive; nt = no result given; + = active, no number; [ ] = another dose, or the depositor's remark. Unless noted, calls come from the whole dose curve.

SMILES | Pf growth 96h | CHX counter | Shiga inhibitor | NS1 function inh | SARS PLpro yeast | Pf growth 48h
CCCC[C@@H]1C=C(C(=O)O)[C@H](c2ccc(Cl)cc2)N1S(=O)(=O)c1ccc(C)cc1 | nt | nt | nt | nt | i | nt
C#C[C@]1(OC(C)=O)CC[C@H]2[C@@H]3CCC4=C/C(=N/O)CC[C@@H]4[C@H]3CC[C@@]21CC | 0.953µM | nt | nt | nt | nt | i
CC(=O)Nc1ccc(C2=NNC(=Nc3ccc(S(=O)(=O)N4CCOCC4)cc3)SC2)cc1 | 12µM | i | i | ? | i | ?
O=C1NC(c2cccs2)Nc2ccccc21 (stereo not drawn) | ? | 21 | 38 | i | i | nt
COCCNC(=O)/C(C#N)=C/C=C/c1ccccc1[N+](=O)[O-] | ? | 17 | i | nt | i | i
C(=Nc1cnc2ccccc2c1)c1ccc2ccccc2n1 | nt | nt | nt | i | nt | nt
CCCCOc1ccc(Br)cc1CSC(=N)N | ? | i | i | i | i | 4.7µM
Clc1cc(Cl)c(OCCCCn2cncn2)c(Cl)c1 | 0.29µM | i | i | i | i | i
COCCNC(=O)CNC(=S)N(CCCN1CCOCC1)Cc1cccs1 | i | i | i | i | i | i
CCCc1nc(-c2cc3ccc(C)cc3[nH]c2=O)no1 | 3.7µM | 23 | 59 | i | i | i
CC(C)(C)c1ccc(/C=N/Nc2cccc(C(=O)O)c2)cc1 | i | 104 | + | nt | i | i
CC(=O)Nc1ccc(SCC(CC(C)C)N2CCN(C)CCC2=O)cc1 (stereo not drawn) | nt | i | i | nt | nt | nt
CN(C)CCCN(C(=O)c1ccc(C(=O)c2ccccc2)cc1)c1nc2cc3c(cc2s1)OCO3 | i | i | i | i | i | 12µM
COc1ccccc1CNC(=O)COC(=O)CSc1ccc(C)c(C)c1 | i | nt | nt | nt | i | ?
CCOC(=O)c1ccc(-c2c(-c3ccccc3OC)oc3ccccc23)cc1F | 3.3µM | nt | nt | nt | i | ?
CS(=O)(=O)Nc1ccc(C(=O)Nc2ccc(S(=O)(=O)N3CCCC3)cc2)cc1 | i | i | i | nt | i | ?
C=CC[N+]1([C@H]2C[C@H]3[C@@H]4CC[C@H]5C[C@H](O)[C@@H](N6CCOCC6)C[C@]5(C)[C@H]4CC[C@]3(C)[C@H]2OC(C)=O)CCCC1 | 4.26µM | nt | nt | nt | nt | 6.75µM
Cc1ccnc(N2CCC(C(=O)Nc3ccc(Oc4ccccc4)cc3)CC2)n1 | i[5.75 µM] | i | i | i | i | i
CCn1ncc(CN2CCCC(C(=O)Nc3cccc(-c4cc5ccccc5[nH]4)c3)C2)c1C (stereo not drawn) | i | i | i | ? | i | 4.1µM
CCc1nnc(NC(=O)C2CCN(c3ncnc4sc(C)c(C)c34)CC2)s1 | i | nt | nt | nt | i | i
COc1ccc(S(=O)(=O)N2CCC(n3cnc4ccccc43)CC2)cc1 | i | i | i | i | i | i
O=S(=O)(c1ccc2c(c1)OCCO2)N1CCC(n2nnc3cc(C(F)(F)F)ccc32)CC1 | i | i | i | ? | i | 13µM
CCOc1ccccc1Nc1cc(C)c2cccc(C)c2n1 | i | i | nt | i | i | i
CCc1c(C2(O)CCCCC2)[nH]c2cc(C(F)(F)F)ccc12 | ? | i | i | i | i | i
CCOC(=O)c1c(C)[nH]c(C)c1C(=O)COC(=O)c1cccc(S(=O)(=O)N(CC)CC)c1 | 9.3µM | i | i | i | i | 15µM
SMILES | Pf growth 96h | CHX counter | Shiga inhibitor | NS1 function inh | SARS PLpro yeast | Pf growth 48h
O=S(=O)(/N=C(/c1ccc(F)cc1)N1CCCCC1)c1ccc(Cl)cc1 | i | i | i | i | i | i
O=C(Nc1ccc(F)cc1)N1CCN(CCc2ccccc2)CC1 | i | i | i | i | i | ?
COc1ccccc1C(=O)N/C(=C\c1ccccc1)C(=O)NCc1ccco1 | i | i | i | i | i | i
Cc1sc2ncnc(N3CCC(C(=O)Nc4ccccc4C(C)(C)C)CC3)c2c1C | ? | nt | nt | nt | i | 12µM
O=[N+]([O-])c1ccc(/C=N/N2CCN(Cc3ccccc3)CC2)cc1 | i | i | i | i | i | i
NC(=O)Nc1ccccc1C(=O)N1CCC(O)(c2ccc(Cl)cc2)CC1 | i | i | i | i | i | i
COc1ccc(-c2oc3cccnc3c2/C=C/c2ccc(OC)c(OC)c2)cc1 | 12µM | 9.9 | i | ? | i | ?
c1ccc(C2=Nc3ccccc3SC2c2nc3ccccc3[nH]2)cc1 (stereo not drawn) | ? | 36 | 87 | i | nt | ?
N#C/C(=C\c1ccc(-c2ccccc2C(=O)O)o1)c1nc2ccccc2[nH]1 | ? | i | i | i | i | nt
Cc1cc(N2CCOCC2)nc(-c2ccc([N+](=O)[O-])cc2)n1 | i | i | i | i | i | i
O=C(CCSc1nc2ccccc2s1)N/N=C/c1c(O)ccc2ccccc12 | 2.9µM | i | i | ? | i | ?
COc1cc([N+](=O)[O-])ccc1NC(=O)NCc1ccccn1 | i | 12.3 | i | i | i | i
